# Bioassay records: PubChem BioAssay, Emory University Molecular Libraries Screening Center
# The full list was thinned out, with hits kept by preference.
# 14-3-3 PPI: 14-3-3 gamma protein interaction modulation. FP, 14-3-3gamma / TMR-pS259-Raf peptide binding. inhibition, % at 40 µM. 160,000 compounds, 0.19% hits. AID 422; in the data active = inhibition above about 30%;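 note: 0% = protein plus tracer without compound and 100% = blank with tracer alone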
# Target sequence (P61981 whole entry, looked up): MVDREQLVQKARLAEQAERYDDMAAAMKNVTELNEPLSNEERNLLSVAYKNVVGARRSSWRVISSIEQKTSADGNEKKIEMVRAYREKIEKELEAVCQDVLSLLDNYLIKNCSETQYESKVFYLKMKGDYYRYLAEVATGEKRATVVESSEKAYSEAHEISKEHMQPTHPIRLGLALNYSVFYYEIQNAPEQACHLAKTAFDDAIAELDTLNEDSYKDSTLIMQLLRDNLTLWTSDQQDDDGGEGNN
# * = called active by the depositor; + = active, no number.
SMILES,14-3-3 PPI
O=C1c2ccccc2C(O)(Cc2ccccc2)N1C(c1ccccc1)c1ccccc1 (stereo unspecified),-1
CCC(=O)Nc1cccc(-c2cn3cccc(C)c3n2)c1,31*
CCOC(=O)C(NC(=O)c1ccc(OC)cc1)(Nc1ccc(Cl)cc1)C(F)(F)F (stereo unspecified),13
COCCCNC(=O)CN1C(=O)c2ccccc2C1=O,-2
CC(=O)c1c(C(C)=O)c(C)n(-c2ccc(C)c(NC(=O)c3ccc(F)cc3)c2)c1C,32*
COc1ccc(-n2c(=O)c3c4c(sc3n(CC(=O)NCc3ccc(C)cc3)c2=O)CCCC4)c(OC)c1,0
Cc1nnc(N2C(=O)C(O)=C(C(=O)c3cccs3)C2c2cccc(Oc3ccccc3)c2)s1 (stereo unspecified),-44
N#CC1=C(N)OC2=C(C(=O)CCC2)[C@]12C(=O)N(CC(N)=O)c1ccccc12,0
Cc1c(Cl)cccc1Nc1nc(-c2cc3ccccc3oc2=O)cs1,-2
CN1C(=S)SC(N(O)C(=O)Nc2ccccc2)C1(C)C (stereo unspecified),43*
O=C1c2cccnc2C(=O)N1c1ccc(Cc2ccc(N3C(=O)c4cccnc4C3=O)cc2)cc1,-14
CC(C(=O)N1CCOCC1)N1C(=O)c2ccccc2C1=O (stereo unspecified),-5
Cc1ccc(NS(=O)(=O)c2cnc[nH]2)c(C)c1,-8
O=C1c2ccccc2C(=O)c2c1ccc1c(=O)o[nH]c21,73*
Oc1ccc(N=Cc2ccc(OCc3ccccc3)cc2)cc1,35*
CCCOc1ccc(C2Nc3ccccc3NC3=C2C(=O)CC(c2ccc(C)cc2)C3)cc1 (stereo unspecified),-1
CC1(C)CC(=O)c2c(oc3c(Br)cc(NS(=O)(=O)c4cccc([N+](=O)[O-])c4)cc23)C1,1
NC(=O)c1ccc(N2CCCCC2)c(N2C(=O)CCC2=O)c1,-1
CC1Cc2nc(SCC(=O)Nc3cccc(C(F)(F)F)c3)n(Cc3ccccc3)c(=O)c2S1 (stereo unspecified),-22
CCC1(C)OC(=O)N(CCO)C1(C)O (stereo unspecified),0
Cc1nc(N=Nc2ccc(C(=O)O)cc2)c(COP(=O)(O)O)c(C=O)c1O,69*
COC(=O)c1ccc2c(=O)n(Cc3ccc(C(=O)NCc4ccccc4OC)cc3)c(=S)[nH]c2c1,4
O=C(NCc1cccc(Cl)c1)c1ccc(N2CC3CC(C2)c2cccc(=O)n2C3)c(NC(=O)c2ccc(F)cc2)c1 (stereo unspecified),-8
NC(=O)c1ccc(NC(=O)c2ccc(C(=O)Nc3ccc(C(N)=O)cc3)cc2)cc1,-6
CCS(=O)(=O)N1N=C(c2ccc(NS(C)(=O)=O)cc2)CC1c1ccc(C)cc1 (stereo unspecified),-212
SMILES,14-3-3 PPI
CC(=O)N1c2ccc(S(=O)(=O)CCC(=O)NCc3ccc(C)cc3)cc2CC1C (stereo unspecified),33*
CCc1ccc(NS(=O)(=O)c2ccc3[nH]cc(C(=O)NCc4ccc(C)cc4)c(=O)c3c2)cc1,-15
Cc1nn(C(C)(C)C)c(OC(=O)c2ccc(F)cc2)c1S(=O)(=O)c1ccccc1,0
CCCCn1c(CCNC(=O)c2ccc(F)cc2)nc2ccccc21,-7
O=C(c1c[nH]c2ccc(S(=O)(=O)N3CCCCC3c3cccnc3)cc2c1=O)N1CCCC1 (stereo unspecified),-9
CCSc1nnc2c(n1)OC(c1cccc(C)n1)Nc1ccccc1-2 (stereo unspecified),2
C=CCSc1nnc2c(n1)OC=Nc1ccc(Br)cc1-2,-7
Cc1csc(NC(=O)CSc2nsc(SCC(=O)Nc3nc(C)cs3)c2C#N)n1,75*
O=C(NCc1cccc(Cl)c1)c1ccc2c(=O)n(Cc3ccc(Cl)cc3)c(=S)[nH]c2c1,-4
O=C(COc1ccc([N+](=O)[O-])cc1)Nc1cccnc1,31*
COc1ccc2c(c1N)C(=O)c1ccccc1C2=O,-80
COc1ccc2c(c1)C=CC1(O2)N(C)c2ccccc2C1(C)C (stereo unspecified),-6
Cc1ccc(NS(=O)(=O)c2ccc3c(c2)C2C=CCC2C(c2ccc(C(=O)O)cc2)N3)cc1C (stereo unspecified),-209
CCN(CC)c1ccc(C=Nc2cccc(Cl)c2)c(O)c1,-8
COc1ccccc1NC(=O)c1cc2ccccc2c(C=Nc2ccc(OC(F)F)cc2)c1O,112*
Cc1sc2nc(Cc3ccccc3)nc(Nc3ccc(O)cc3)c2c1C,-1
O=C(O)c1cccnc1SC1CC(=O)N(c2ccc([N+](=O)[O-])cc2)C1=O (stereo unspecified),-5
Cc1ccc(-c2nc3ccc(Cl)cn3c2Nc2ccc3c(c2)OCCO3)cc1,-1
O=[N+]([O-])c1ccccc1S(=O)(=O)N1CCN(Cc2cccs2)CC1,-5
COCCOC(=O)C1=C(C)NC2=C(C(=O)CC(c3ccc(Cl)cc3)C2)C1c1ccc([N+](=O)[O-])cc1 (stereo unspecified),-4
O=C(Nc1cccc(N=Cc2c(O)ccc3cc([N+](=O)[O-])ccc23)c1)c1ccccc1,32*
CCOc1ccc(NC2=C(Cl)C(=O)N(c3cccc(C)c3C)C2=O)cc1,-4
O=C(CN1CCN(Cc2ccc(F)cc2)C1=O)NCc1ccccc1Cl,-10
O=C(c1ccc(F)cc1)c1cccnc1,66*
CNc1ccc2nc3ccccc3[n+](CCO)c2c1,67*
SMILES,14-3-3 PPI
O=C(NCCN1CCCC1)c1cccc(N2CCCC2=O)c1,3
CCc1cccc(N=Cc2c(O)c(C(=O)Nc3ccccc3)cc3ccccc23)c1,6
Cc1nc2ccc(C(=O)O)cc2c2c1CC(C)S2 (stereo unspecified),73*
Cc1cc(C)c2c(c1)NC(c1ccc(C(=O)O)cc1)C1CC=CC21 (stereo unspecified),-219
NC(=O)c1ccc(N2CCCCC2)c(N2C(=O)C3C4C=CC(C4)C3C2=O)c1 (stereo unspecified),2
CCCCCOc1ccc(CSC(=N)N)cc1,-3
COc1ccc(C(C)=Nc2sc3c(c2C#N)CCCC3)cc1OC,4
COc1cc(C)nc(NC(=O)NS(=O)(=O)c2c(C)cc(Cl)nc2Cl)n1,-7
Oc1ccc(C2N(c3ccccc3)CCN2c2ccccc2)cc1Br,0
Cn1c(=O)c(=O)n(C)c2cc(S(=O)(=O)NC3CCCCCC3)ccc21,-2
CCOc1ccc(-c2nc3cc(N=Cc4cc([N+](=O)[O-])ccc4O)ccc3o2)cc1,-7
COc1ccc(C(=O)CSc2nccn2C)cc1OC,-6
CCOC(=O)C1CCN(C(=O)c2ccc3c(c2)N(Cc2ccccc2C)C(=O)CS3)CC1,-2
O=C(O)CCCNc1cc(N2CCN(C3CCCCC3)CC2)c2noc3c2c1C(=O)c1ccccc1-3,-104
Cc1ccc2c(c1)C(c1ccc(F)cc1)N(C(=O)c1ccc3c(c1)OCO3)CC(=O)N2 (stereo unspecified),-5
C=CCN(c1ccccc1)S(=O)(=O)c1ccc2[nH]cc(C(=O)NCc3ccccn3)c(=O)c2c1,0
NC(=O)c1c(NC(=O)COc2ccc(F)cc2)sc2c1CCCC2,-3
O=C(O)c1cc(-c2ccco2)[nH]n1,5
